From PubChem BioAssay (NCATS)
Inconclusive results are not listed. Activity calls are given as the source filed them. Calls follow the shape of the dose curve; as a rule, active = well fitted inhibition curve with a large enough effect; inconclusive = small, poorly fitted or top-dose-only effect; inactive = flat fitted curve, though single readings scatter.

experiment: P-glycoprotein substrates identified in KB-8-5-11 adenocarcinoma cell line, qHTS therapeutic library screen (AID 1346987); conditions: KB-8-5-11 (P-gp overexpressing) viability, CellTiter-Glo, 72 h; series mostly up to 44.5 µM; activity change, negative = cytotoxicity: at the top concentration; also: nearly all actives have a fitted effect of over 65% in size
Method in brief: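 Compounds are pinned in dose-response onto KB-8-5-11 cells (500 cells/well, colchicine-free medium) and left 72 h at 37 degree C. CellTiter-Glo luminescence then yields AC50 values.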
% is scaled to controls: 0 for no effect and ±100 for the full control effect; potency is read from the fitted curve at half-maximal effect.

Row | Structure (SMILES) | activity change, negative = cytotoxicity | Potency | outcome
1 | Cc1c(F)cc(C(=O)NC2CC2)cc1-c1c(F)cn2c(C(C)(C)C)nnc2c1F | -12.4% (inactive) | – | –
2 | Cc1ccc(S(=O)(=O)Cc2nc(-c3ccc(C(=O)NCc4cccnc4)cc3)oc2C)cc1 | – | 58 nM (active) | –
3 | COCCOc1cnc2ccn([C@H](C)c3nnc4c(F)cc(-c5cnn(C)c5)cn34)c(=O)c2c1 | -7.19% (inactive) | – | –
4 | CC1OC(OC2C(OC3C(O[C@H]4CC[C@@]5(C)C(CC[C@]6(C)C5C(=O)C=C5C7CC(C)(C)CC(O)[C@]7(C)CC[C@]56C)C4(C)C)OC(C(=O)O)C(O)C3O)OCC(O)C2O)C(O)C(O)C1O (stereo not given in full) | 7.36% [at 9.29 µM] (inactive) | – | –
5 | Cc1cc(O)c(-c2ccc([C@@H](C)CN(C)C)cc2)c2c1[nH]c(=O)c1sccc12 | – | 82 nM (active) | –
6 | CNC(=O)c1ccccc1Nc1nc(Nc2ccc3c(c2OC)CCC[C@@H](N2CCN(CCO)CC2)C3)ncc1Cl | – | 10300 nM (active) | –
7 | Nc1nc2c(ncn2[C@@H]2O[C@H](CO)[C@@H](O)[C@H]2O)c(=O)[nH]1 | – | – | inactive
8 | COc1ccc(C(=O)Nc2ncc(-c3ccc(C(=O)O)cc3)s2)cc1 | – | 2910 nM (active) | –
9 | CCOC(=O)c1sc(NC(=O)[C@H](C(C)C)n2c(=O)[nH]c3ccccc3c2=O)nc1C | -7.48% (inactive) | – | –
10 | CC12CCC(OC3OC(CO)C(O)C(OC4OC(CO)C(O)C(O)C4O)C3O)CC1CCC1C2CCC2(C)/C(=C3/COC(=O)C3)CCC12O (stereo not given) | 4.78% [at 17.3 µM] (inactive) | – | –
